The results in this text go back to PubChem BioAssay (NCI).

SMILES strings stand for the structures. This is part of a sample that, as a whole, favours compounds with a hit. Of some 83,000 tested, about 20% had one in any assay.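 Testing used 96-well plates and a 48-hour single-concentration exposure. Example: -40 means 40% of the starting cells died.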 Values without a mark were called inactive. Calls of active or inactive are those of the source. How the source made its calls: active means growth percent below 10; inactive means the rest.

The test system of the test is SK-MEL-2 melanoma. As to the kind of experiment: NCI-60 one-dose screen, 48 h (100 = growth as untreated, 0 = no growth, -100 = all killed). Conditions: 10 µM unless noted.
With `O=C(Nc1nc2ccccc2s1)Nc1ccccc1Cl`, the growth is 99.9%.
In the case of `Cc1ccc(C(=O)Nc2cc(-n3ccnc3C)cc(C(F)(F)F)c2)cc1C#Cc1cnc2cccnn12`, the growth is -64.1% (active).
In the case of `O=C(c1ccc(O)cc1)C1[C@H](c2ccc(Cl)cc2)[C@@H](c2ccccc2)NC12C(=O)Nc1ccccc12` (stereo partly specified) it was -72.3% (active); in that of `COc1ccc(-c2nc3ccc(-c4nnc(SCC(=O)Nc5ccc(/C(C)=N\O)cc5)o4)cc3[nH]2)cc1`, 76.2%.
In the case of `C[C@H]1[C@@H](CC(=O)N[C@@H](Cc2coc3ccccc23)B(O)O)O[C@@H]2OC3(C)CC[C@H]4[C@H](C)CC[C@@H]1[C@@]24O3` it was -20.7% (active); in that of `Cc1cc(C(NC(=O)C2CC3(CC(Nc4cccc5c4C(=O)N(C4CCC(=O)NC4=O)C5=O)C3)C2)c2ccc3c(c2)OC(F)(F)O3)c(O)c2ncccc12` (stereo unspecified), -4.6% (active).
In the case of `NC(=O)c1ccc(-c2ccc3ncnc(N4CCc5cc(F)c(Cl)cc54)c3c2)cn1` it was 95.2%.
As for `CCN1C(=O)N(CC)C2NNC(Sc3c(C(=O)O)c4ccccc4n(CCC(C)C)c3=O)=NC21` (stereo unspecified), the growth is 22.3%.
Next, `COc1ccc2[nH]c(O)c(N=Nc3nc(-c4ccc(Cl)cc4)cs3)c2c1`: 14%.
Next, `CC[C@]12C=CCN3CC[C@@]4(c5ccc(OC)cc5N(C)[C@H]4[C@@](O)(C(=O)OC)[C@@H]1OC(=O)CCCC[P+](c1ccc(F)cc1)(c1ccc(F)cc1)c1ccc(F)cc1)[C@@H]32`: -54% (active).
Take `COc1cccc(/C=C/c2nc3ccccc3c(=O)n2CC(=O)Nc2ccccc2)c1`: the growth was 81%.
